# Source: PubChem BioAssay (several laboratories)
# ROMK mod: modulators of human ROMK potassium channel. P48048. Tet-inducible ROMK, thallium flux fluorescence; actives lie on both sides. B-score at 10 µM. hit rate 2% among 130,000;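 active = signal ratio slope over the read window, or its plate-corrected B-score, at least 3 SD from the plate mean, either direction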;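 also: B-score of the F/F0 ratio slope over 7 to 12 s after thallium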
# Lmaj promast: Leishmania major promastigote growth inhibition; Leishmania major promastigotes, resazurin fluorescence viability; inhibition, % at 10 µM; hit rate 9% among 200,000; AID 1063; in the data active = inhibition above about 50%;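 also: promastigotes grown with compound for 44 hours at 28 °C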
# Cl transport mod: modulates chloride dependent transport by human KCC2; B-score of Tl+ flux slope (higher = more flux/activation; lower = inhibition) at 10 µM; AID 1456; hit rate 2.2% among 190,000; KCC2 cells, thallium flux FluoZin-2 fluorescence; Q9H2X9;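 active = thallium flux slope and its plate-corrected score both differing from the plate sample mean at a set confidence after two filtering rounds, in either direction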;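 also: slope of fluorescence scaled to starting intensity during 10 to 20 s after thallium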
# WT yeast gro inh: growth inhibition of WT yeast, mitochondrial fusion screen. mitochondrial fusion phenotypic screen, WT strain. inhibition, % at 10 µM. hit rate 2.1% among 190,000; in the data active = inhibition above about 58%; tested in S. cerevisiae
# Calpain2 inh: calpain II (pig) inhibition. AID 1236. purified calpain II, fluorogenic peptide substrate, 30 min. hit rate 0.37% among 220,000. inhibition, % at 16 µM;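 active = inhibition above about 50%, limit read from the data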
# The depositor's hits bear a star; i = inactive; . = not tested or not shown; ! = not confirmed by another sample. The list is not random: actives were taken first. Their share in the collection is about 12%.
SMILES,ROMK mod,Lmaj promast,Cl transport mod,WT yeast gro inh,Calpain2 inh
COC(=O)CN1C(=S)N(c2ccc(Cl)cc2)C(=O)C1CC(=O)Nc1ccc(Cl)cc1 (stereo not drawn),2.68,-1.9,-0.0972,20.6,32.5
CC(C)CN1CC(C(=O)O)CC1=O (stereo not drawn),0.214,-8.7,0.0721,-9.8,-18.4
O=C(O)COc1ccccc1/C=N/NC(=O)c1cc(-c2ccc(F)cc2)nc2ccccc12,0.878,0.8,1.78,-5.2,-5.4
CN(C)S(=O)(=O)c1ccc2c(c1)nc(CCC(=O)NCc1ccc(Cl)cc1)n2C,-1.48,-4.2,1.42,-2.1,50.8*
COc1cc(C(=O)O/N=C2\C=CC(=O)C(C)=C2)cc(OC)c1OC,0.491,100.5*,0.147,-22.7,12.7
COc1ccc(C=C(C(C)=O)C(C)=O)cc1OC,-2.45,40.6,0.0838,-22.4,-18.0
CCCCN(C(=S)NC(=O)c1cc(OC)c(OC)c(OC)c1)c1c(N)n(Cc2ccccc2)c(=O)[nH]c1=O,0.342,-0.3,0.178,-11.8,-17.9
O=S1(=O)CCN(OCc2ccc(F)cc2Cl)CC1,-0.441,-10.8,1.18,-8.5,3.0
O=C(OCn1nnc2ccccc2c1=O)c1cc2ccccc2o1,.,.,0.243,15.4,-2.7
CCCC12CN3CCN(CC(C3)/C1=N\NC(=O)c1ccc(C(C)(C)C)cc1)C2,1.24,-5.0,0.21,97.8*,4.5
CCN1CCN(CC(=O)Nc2cccc(C)c2)C(=O)C1=O,.,-6.7,0.175,4.8,.
CC1(C)CC2CC(C)(CN2S(=O)(=O)c2ccc(C(=O)Nc3cc(S(=O)(=O)N4CCOCC4)ccc3Cl)cc2)C1 (stereo not drawn),.,98.8*,-0.0519,7.3,-61.5
CCN(CC)c1ccc(C(=O)OCC(=O)Nc2ccccc2-c2ccccc2)cc1,-0.0467,-5.6,-0.0397,29.7,19.5
Cc1ccc(CN=C(Nc2ccccc2)NC2CCCCC2)cc1,.,59.7*,0.158,-7.5,-2.2
CC(=O)Nc1nc2ccccc2n1CCOc1ccccc1Cl,.,99.0*,-0.472,17.6,-6.2
C=CCn1c(-c2ccccc2)c[nH]c1=S,.,-7.0,0.177,4.6,-32.1
O=C(Nc1c(-c2ccccc2)nc2ccc(Cl)cn12)c1cccs1,-0.225,78.9*,0.303,-17.2,5.5
CCn1c(=O)c(C(=O)CN2CCN(S(=O)(=O)c3cc(C)ccc3C)CC2)c(N)n(Cc2ccccc2)c1=O,-0.572,64.7*,0.174,27.7,-28.6
CCNC(=S)N/N=C/c1ccco1,0.546,2.0,0.12,0.1,15.9
Cc1cccc(Cn2ccc(NC(=O)c3ccc4c(c3)OCO4)n2)c1,.,59.8*,-2.32,17.3,21.9
Cc1ccc(OCCN2CCN(CC(O)Cn3c4ccccc4c4ccccc43)CC2)cc1 (stereo not drawn),.,77.1*,-0.0845,85.7,22.7
COC(=O)c1sccc1NC(=O)c1csc(C)c1,.,0.1,0.22,14.6,2.2
OCCC1CN(Cc2ccc3c(c2)CCO3)CCN1Cc1ccc(F)cc1 (stereo not drawn),-1.02,75.4*,0.591,2.5,19.7
COc1ccc(-c2nc(C(N)=O)c3[nH]c(=O)n(-c4cccc(Cl)c4)c3n2)cc1OC,.,60.2*,-0.123,.,-21.7
CCOc1ccc2nc(NC(=O)CC3Oc4ccccc4NC3=O)sc2c1 (stereo not drawn),.,.,-0.359,.,-12.2
SMILES,ROMK mod,Lmaj promast,Cl transport mod,WT yeast gro inh,Calpain2 inh
O=C(CSc1nc2ccccc2o1)NCCOc1ccccc1,-2.81,-5.2,-1.1,-4.2,13.1
N#C/C(=C\c1coc2ccc(O)cc2c1=O)C(=O)Nc1nc2ccccc2s1,.,.,.,.,-44.3
Oc1ccccc1-c1cc(-c2ccc3c(c2)OCCO3)n[nH]1,.,26.8,0.162,56.8,53.8*
N=c1sccn1CC(=O)Nc1cc(Cl)ccc1Oc1ccccc1,-1.81,100.4*,-0.278,-7.8,-1.8
O=C(Nc1nc(-c2ccc3c(c2)OCCO3)cs1)c1ccc(S(=O)(=O)N2CCCCC2)cc1,.,85.5*,0.796,21.1,-391.9
COC(=O)[C@H](C)NC(=O)NCc1ccc(S(N)(=O)=O)cc1,.,.,-0.234,.,-15.0
Cn1c(=NC(=O)c2ccc(S(=O)(=O)N3CCCc4ccccc43)cc2)sc2cc(S(C)(=O)=O)ccc21,-0.0568,99.1*,-0.704,-10.3,-71.0
CCCc1nc([N+](=O)[O-])c(S(=O)(=O)c2ccccc2)n1CC(C)C,0.683,95.3*,.,1.5,-8.5
Cc1sc(NC(=O)Cc2ccc3c(c2)OCO3)nc1-c1ccc2c(c1)CCN2C(=O)c1cccc(F)c1,-0.848,91.2*,-0.217,38.4,-66.5
Cc1ccc(/C=N/NC(=S)NCCc2ccccc2)s1,0.135,-1.8,0.114,1.4,-49.0
Cc1cc(C)n(Cc2ccc(Cl)cc2Cl)c(=O)c1S(=O)(=O)c1ccccc1,.,-1.3,.,30.7,20.4
CCOc1c(Br)cc(CNCc2cccs2)cc1OC,.,3.1,-0.261,-4.7,0.3
Cc1ccc(Cn2ccc(=O)c(OCc3c(Cl)cccc3Cl)c2C)cc1,0.945,96.8*,0.0941,76.9*,0.0
COc1cc(CNC(C)(C)CO)cc(Br)c1OCc1ccc(Cl)cc1Cl,-1.42,99.9*,.,93.8*,3.8
CSc1cccc(NC(=O)/C=C/c2cccc(Cl)c2)c1,0.797,3.1,-1.16,82.8*,22.1
NC(=O)/C(=C/c1ccco1)C(N)=S,.,.,.,.,20.0
CCOc1ccccc1NC(=O)/C(C#N)=C/c1c(C)nn(-c2ccccc2)c1Cl,-0.57,81.6*,-0.556,24.2,-25.6
Cc1cc(C)nc(/N=C(\N)Nc2ccc(SC(F)F)cc2)n1,.,.,1.03,.,3.3
O=C(N/N=C/c1cccnc1)c1cc2c(ccc3ccccc32)o1,-0.505,38.6,.,0.6,i
COc1cc(NC(=O)c2cccc(Cl)c2)c(OC)cc1NC(=O)CN1CCOCC1,.,85.0*,-0.191,-2.8,-34.8
C/C(CCS(=O)(=O)c1ccccc1)=N/O,0.795,6.3,0.899,5.8,20.8
Cc1cc(CNC(=O)Cn2nc(C)c([N+](=O)[O-])c2C)c2ccccc2n1,2.43,-5.6,-0.155,-6.2,-0.5
O=C(NCCO)C(=O)c1c(-c2ccccc2)cc2ccccn12,0.793,-12.9,0.197,-23.0,-17.8
CCNC(=S)N/N=C/c1sc(N2CCCCC2)nc1-c1cccs1,-0.348,8.6,2.66,53.1,-67.3
O=C(O)c1ccccc1SC1CC(=O)N(c2ccccc2)C1=O (stereo not drawn),0.0316,51.2*,0.32,-2.1,18.0
Cc1cccc(NC(=S)N(CCCN2CCCC2)Cc2cccn2Cc2ccc(Cl)cc2)c1,-0.0192,98.2*,-0.244,77.6*,25.1
NC(N)=N/N=C/c1ccc(OCc2ccccc2)cc1,.,100.6*,.,19.4,-13.2
